Pf Dd2 growth: qHTS Primary assay for Inhibitors of Plasmodium falciparum Dd2 growth in vitro | P. falciparum Dd2 growth, SYBR Green, 72 h | Potency, µM (titrated, usually from 28.9 µM), inactives show top-dose activity, negative = inhibition, hits mostly inhibitors | hit rate 4.3% among 120,000; active means well fitted inhibition curve with a large enough effect;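 further: plate controls were DMSO vehicle for no effect and reference drug for full effect; nearly all actives have a fitted effect of over 65% in size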
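Readout: SYBR Green fluorescence, 485 nm excitation, 535 nm emission, after ~16 h lysis at 37C. Before that, Dd2-infected red cells (2.5% hematocrit) grew 72 h with compound, 29 uM top final concentration.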
* = called active by the depositor; i = inactive; [ ] = remark or other dose. Many of the other results were omitted from the sample, so hits are more common in it than they were. Potency means the concentration at half of the fitted maximal effect.

SMILES	Pf Dd2 growth
O=C(NC[C@H]1O[C@@H](CO)[C@@H](O)[C@H]1N1CCCCC1)c1ccccc1	-23%[44.1 µM]
Cc1nnc(N2CCCC(C(=O)NCc3ccccc3)C2)c2nn(-c3ccccc3)c(C)c12 (stereo not drawn)	29%
CC(C)CN1C(=O)c2ccccc2C(C(=O)NC(C)C)C12CCCC2 (stereo not drawn)	-13%
C#CC(C)(CC)NC(=O)c1cnn2c(C(F)F)cc(-c3ccccc3OC)nc12 (stereo not drawn)	-15%
COc1cc(Cl)c(C)cc1NC(=O)Cn1cc(S(=O)(=O)N2CCN(c3ccccc3F)CC2)c2ccccc2c1=O	11µM*
Cc1sc(-n2cccc2)c(C(C)NC(=O)Nc2ccccc2Cl)c1C (stereo not drawn)	5.6µM*
O=c1[nH]c(C2CCCN(CC3CCCC3)C2)nc2ccc(F)cc12 (stereo not drawn)	2.2µM*
COc1ccc(CN2C(=O)[C@@H]3C[C@@H](CN3C(=O)c3cnccn3)Oc3ccccc32)cc1	-26%[44.1 µM]
COc1ccccc1NC(=O)N1CCc2cc(OC)c(OC)cc2C1CNC(C)=O (stereo not drawn)	9%
Cc1cccc(N(C)c2nc3ccc(C)cc3n3cnnc23)c1	11%
CCCCc1ncc(-c2nccn2C2CCNC2)[nH]1 (stereo not drawn)	10%
COc1ccc(C2Cn3cnc(C(=O)N4CCC(C(=O)Nc5cccc(Cl)c5)CC4)c3CO2)cc1 (stereo not drawn)	-22%
CC(C)CN1C(=O)c2ccccc2C(C(=O)NC(C)C)C12CCCCC2 (stereo not drawn)	2%
O=C(NC1CCCCC1)N[C@H]1[C@H](O)[C@@H](N2CCN(c3ccccc3)CC2)[C@@H]2OC[C@H]1O2	-15%[44.1 µM]
CCN(CC)CCCNC(=O)c1nn(-c2ccc(OC)cc2)c(=O)c2c1c1ccccc1n2C	6%
COc1ccnc(-c2nnc3ccc(NC4CCOCC4)nn23)c1	i
COc1cccc(N2C(=O)NC(=NC3CCCC3)C23CCN([S+](=O)([O-])c2ccccc2)C3)c1 (stereo not drawn)	10%
Cc1cn2nc(C(=O)N3CCC(NC(=O)c4cccc(N(C)C)c4)CC3)cc2c(=O)[nH]1	i
Cc1ccc(-c2nc(C(=O)N3CCN(Cc4ccc5c(c4)OCO5)CC3)no2)cc1	11µM*
COc1ccc2c(c1)C=C(CN1CCC(CO)(Cc3ccccc3Cl)CC1)CO2	8.9µM*
O=C(Nc1cccc(Cl)c1F)N1CCC(n2cnnc2C2CC2)C1 (stereo not drawn)	-29%
COc1ccccc1NC(=O)c1c(NC(=O)c2ccccc2F)sc2c1CCC2	49%
Cc1cccc(N2CCN(C(=O)C3CCCN(S(=O)(=O)c4ccc5c(c4)oc(=O)n5C)C3)CC2)c1C (stereo not drawn)	11µM*
O=C1CCC(C(=O)N(CC2CCN(Cc3ccccc3F)CC2)CC2CCCO2)=NN1 (stereo not drawn)	-2%
O=C1c2c(nc(CNc3cccc(F)c3)n2Cc2ccccc2)NCCN1CCN1CCOCC1	i
SMILES	Pf Dd2 growth
COc1cccc(C(CC(=O)NCCc2ccc(OC)c(OC)c2)c2c[nH]c3ccccc23)c1 (stereo not drawn)	-16%
O=C(c1cccc(F)c1)N1CCOc2ccc(CN3CCc4ccccc4C3)cc2C1	7.9µM*
O=C(Nc1cccn2nc(C3CCC3)nc12)c1ccc(F)cc1	i
O=C1CC(c2ccccc2)N(Cc2ccccn2)CCCCCN1 (stereo not drawn)	-17%
O=C(CC1CCCN(c2cnn(CC3CC3)c(=O)c2)C1)N1CCN(c2ccccc2)CC1 (stereo not drawn)	-11%
CN(CCc1ccccn1)C(=O)CCC[C@@H]1[C@H]2CCCN3CCC[C@@H](CN1C(=O)c1cccnc1)[C@@H]23	-11%
Cc1cc(C)cc(Oc2nc3ccccn3c(=O)c2/C=C(\C#N)c2nc3ccccc3s2)c1	22%
CN1Cc2cccn2CC1CNC(=O)c1cnn(C)c1 (stereo not drawn)	-10%
COc1ccc(-c2noc(CSc3nnc(-c4ccncc4)n3-c3ccccc3)n2)cc1	-7%
COCC1CN(C(=O)COc2ccccc2)CC12CCNCC2 (stereo not drawn)	19%
Cc1ccn2c(Nc3ccccc3C)c(-c3ccccn3)nc2c1	3.2µM*
CC1=C(C(=O)Nc2ccc(C)cc2C)C(c2ccc[nH]2)n2ncnc2N1 (stereo not drawn)	29%
CC1(Cc2ccc3c(c2)OCO3)CCC(=O)N(CCc2ccncc2)C1 (stereo not drawn)	-8%
COc1cccc(C2C(C(=O)Nc3ccc(C)cc3C)=C(C)Nc3nc4ccccc4n32)c1OC (stereo not drawn)	-12%
C=CCNC(=O)N[C@H]1C[C@@H](C(=O)N[C@H](Cc2c[nH]c3ccccc23)C(N)=O)N(C(=O)c2cccn2C)C1	21%
COc1ccc(Cn2c(C3CCN(C(=O)c4ccccc4)CC3)n[nH]c2=O)cc1	27%
Cc1ccc(C2(O)CCN(CC(c3ccccc3)c3ccccc3)CC2)nc1	2.8µM*
CCCNC(=O)C1CCN(C(=O)N2CC(C)Oc3ccccc32)CC1 (stereo not drawn)	11%
CC(C)N1CCN(C(=O)C2CCN(C(=O)N3CC4CC(C3)[C@H]3CCCC(=O)N3C4)CC2)CC1 (stereo partly drawn)	i
Cc1ccc(NC(=O)CC2CCOCC2)cc1C	8%
O=C(Cn1cncn1)N1CCN(Cc2ccccn2)[C@@H]2CS(=O)(=O)C[C@@H]21	2%
C[C@]1(CO)[C@H]2Cc3sc(NC(=O)c4ccc(F)cc4)nc3[C@@H](CC(=O)O)[C@]2(C)CC[C@H]1O	-24%
C[S+](=O)([O-])N1CC2(CCCCN2Cc2ccccn2)Cc2ccccc21 (stereo not drawn)	8.9µM*
CCn1ccnc1CN(C)Cc1cn(C)nc1-c1ccc(Oc2ccccc2)cc1	-4%
FC(F)(F)SCCn1ccnc1-c1cc2n(n1)CCCNC2	-25%
SMILES	Pf Dd2 growth
COC(=O)c1ccc(Nc2nnc(-c3ccc(C)c(S(=O)(=O)N4CCN(C)CC4)c3)c3ccccc23)cc1	1.6µM*
CCS(=O)(=O)N1C[C@@H]2C(=O)N(CCC3CCN(C(C)C)CC3)C(=O)[C@@H]2C1	19%
COc1ccc(CNC(=O)c2noc(-c3ccc(C)cc3)n2)c(OC)c1	66%
O=C(CC(F)(F)F)N1CCC(c2noc(-c3ccccc3)n2)C1 (stereo not drawn)	33%[5.79 µM]
COc1cc(C(CC(=O)Nc2cccc(C(C)=O)c2)N2Cc3ccccc3C2=O)cc(OC)c1OC (stereo not drawn)	10µM*
Cc1ccc(C)c(S(=O)(=O)c2nnn3c2nc(N2CCOCC2)c2ccccc23)c1	-27%
Cc1cccc(Cn2cc(S(=O)(=O)c3ccccc3)c(=O)c3cc(F)c(N4CCOCC4)cc32)c1	8.9µM*
O=C(NC[C@H]1Cn2ccnc2CO1)NC1CCCCC1	-20%[44.1 µM]
Cc1noc(C)c1S(=O)(=O)N1CCOCCNC(=O)[C@@H]2CCC[C@@H]21	-13%
Cc1nn(C)c(C)c1S(=O)(=O)N1C[C@@H](NS(C)(=O)=O)[C@H](C(C)C)C1	16%
CSc1ccc(-c2ccc3c(c2)C(=O)N2CCN(C(=O)C4CCCCC4)C[C@@H]2C(=O)N3)cc1	8.9µM*
O=S(=O)(c1ccc2nc(Nc3ccc(F)cc3)ccc2c1)N1CCCC1	i
COc1ccc(-c2ccnc(N[C@H]3CO[C@H]4[C@@H]3OC[C@@H]4NC(=O)NCc3ccccc3)n2)cc1	5µM*
Cc1ccc(Cn2nnc(C(=O)Nc3ccc(F)c(F)c3)c2N)cc1	0.89µM*
O=C([C@H]1O[C@H](CCN2CCN(c3ccccc3)CC2)CC[C@@H]1O)N1CCOCC1	2%[44.1 µM]
O=c1[nH]c(C2CCN(CC3CCCC3)CC2)nc2ccc(F)cc12	-6%
